# Assay results published in PubChem BioAssay (NCI).
# The panel holds about 83,000 compounds, 20% with a hit somewhere; the sample as a whole holds those more often.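 Interpretation: 100, growth as untreated; towards 0, rising growth inhibition; 0, no net growth; 0 to -100, cell death. Compounds scoring below 10 were considered active.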 Calls of active or inactive are those of the source.
# Tested on: IGROV1 ovarian
# Test: NCI-60 one-dose screen, 48 h (100 = growth as untreated, 0 = no growth, -100 = all killed)
# Conditions: 10 µM unless noted
row,Structure (SMILES),growth
1,CCn1cc(-c2ccnc(NCCNS(=O)(=O)c3cccc4ccccc34)c2)c(-c2cccc(O)c2)n1,91.5% (inactive)
2,Cc1ccc(-c2cc(O)c(-c3ccc(C)cc3C)cc2O)c(C)c1,86.9% (inactive)
3,CCc1ccc(-c2ccc(COc3ccc(CC4SC(=O)NC4=O)cc3)cc2)cc1 (stereo not given),63.8% (inactive)
4,CCCn1ccnc1C(O)c1ccc(OCc2ccccc2)c(OC)c1 (stereo not given),96.9% (inactive)
5,O=C(Nc1cc(F)cc2cccnc12)c1cnc(N2CCNCC2)cn1,43.5% (inactive)
6,O=C(CCCSc1nc(-c2ccccc2)cc(-c2ccccc2)n1)NO,12.6% (inactive)
7,O=C(CCN1CCCCC1)c1ccc(Cl)cc1,107% (inactive)
8,O=C(NCCCNC(=O)OCc1ccc2c(Br)cc(Br)c(O)c2n1)OCc1ccc2c(Br)cc(Br)c(O)c2n1,-87.7% (active)
9,Cc1ccc(N)c(O)c1,69.6% (inactive)
10,COc1cc2c(=O)[nH]c3cc([N+](=O)[O-])ccc3c2cc1[N+](=O)[O-],41.5% (inactive)
11,C/C=C/C1OC23CCCCC2C(C#N)(C(=N)O3)C1(C#N)C#N (stereo not given),96.2% (inactive)
12,Cc1ccc(S(=O)(=O)NCCCNc2nccc(-c3c(-c4cccc(F)c4)nc4occn34)n2)cc1,48.1% (inactive)
13,COc1ccc2c(c1)C(C)Cc1c(ncnc1-n1cnc3ccccc31)N2C (stereo not given),50.7% (inactive)
14,Clc1ccccc1/C=N\Nc1ccccn1,64% (inactive)
15,CC(C)C1=NOC(=O)C1=Cc1cn(-c2ccccc2)nc1-c1cccc([N+](=O)[O-])c1,70.4% (inactive)
